Source: PubChem BioAssay
Compounds with a hit are over-represented: about 4.6% of the library has one in this group of screens.
TRHR PAM: qHTS for Small Molecule Agonists and Allosteric Enhancers of Human TRH Receptor: Primary Screen for Enhancers | TRHR cells, fluo-8 calcium fluorescence, EC20 TRH enhancement | enhancement, % at 2 µM | 360,000 tested, 0.66% active | AID 493056, 2011; in the data active means enhancement above about 30%; further: 0% is about no effect
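Enhancer read-out: after compound pinning and an initial kinetic agonist-mode read, an EC20 of TRH (10 nM final) was injected and fluo-8 calcium signal (Ex 480/Em 530) followed at 1 s/cycle for 100 cycles in TRHR-expressing cells.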
D1 potentiator: Potentiators of Human D1 Dopamine Receptor: qHTS; AID 504651, 2011; 360,000 tested, 0.036% active; potentiation, % at 10 µM; HEK293 TREx D1 cells, calcium flux, dopamine EC20 potentiation; in the data active means potentiation above about 30%; further: 0% is about no effect
Target sequence (P21728 whole entry, looked up): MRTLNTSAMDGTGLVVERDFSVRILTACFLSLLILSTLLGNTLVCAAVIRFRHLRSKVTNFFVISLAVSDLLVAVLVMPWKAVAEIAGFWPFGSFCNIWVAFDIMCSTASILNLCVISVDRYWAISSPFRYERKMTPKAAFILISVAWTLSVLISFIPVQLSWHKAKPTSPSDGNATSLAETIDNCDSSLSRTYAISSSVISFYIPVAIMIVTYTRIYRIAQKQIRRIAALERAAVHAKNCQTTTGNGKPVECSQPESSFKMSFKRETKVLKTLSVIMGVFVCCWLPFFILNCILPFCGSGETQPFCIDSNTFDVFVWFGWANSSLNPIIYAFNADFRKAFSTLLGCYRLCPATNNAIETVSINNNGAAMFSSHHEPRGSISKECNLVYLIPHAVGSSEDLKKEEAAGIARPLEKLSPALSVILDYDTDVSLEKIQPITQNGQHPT
TRHR ag: qHTS for Small Molecule Agonists and Allosteric Enhancers of Human TRH Receptor: Primary Screen for Agonists | Thyrotropin-releasing hormone receptor (Homo sapiens), P34981 | TRHR cells, calcium flux fluo-8, FDSS agonist mode | activation, % at 2 µM | 360,000 tested, 0.18% active; further: 0% is about no effect
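Agonist-mode FDSS calcium read (Ex 480/Em 530, 1 s cycles) in 1536-well TRHR cells with fluo-8 dye, after 10-cycle baseline and 23 nL compound addition; TRH at EC20 (10 nM final) added afterwards for the enhancer phase.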
D1 antag: Antagonist of Human D 1 Dopamine Receptor: qHTS | D(1A) dopamine receptor (Homo sapiens), P21728 | activity change, negative = inhibition, % at 10 µM | HEK293 TREx D1 cells, calcium flux, dopamine EC80; active compounds read low | AID 504652, 2011 | 360,000 tested, 3.2% active; in the data active means activity change below about -30%; further: on the % scale 0 is the no-effect control and ±100 the full control effect
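Tetracycline-induced HEK293 T-REx cells with force-coupled D1 receptor were loaded with a no-wash calcium dye. Compound was added after a 10 s baseline and read kinetically for 180 s; EC80 dopamine was then added and calcium flux followed another 180 s.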
D1 ag: Allosteric Agonists of the Human D1 Dopamine Receptor: qHTS. HEK293 T-REx D1 cells, calcium flux, agonist mode. activation, % at 2 µM. 360,000 tested, 1% active. AID 504660, 2011; further: 0% is about no effect
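Inducible HEK293 T-REx D1 cells, force-coupled to calcium signalling, were plated at 4000 cells/well with tetracycline and held overnight at 30 C. After no-wash calcium dye loading, compound-evoked calcium rise over 180 s flagged agonists.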
* = called active by the depositor; ! = not active in a repeat. Unless noted, no stated cut-off is given here; in the data, active means activation above about 30%; inactive means the rest.

CCOC(=O)C1=C(C)NC(=O)NC1c1ccc(N(C)C)cc1 (configuration not stated) was read as TRHR PAM 1, D1 potentiator -9, TRHR ag 0, D1 antag -31* and D1 ag 1.
For O=C(N/N=C/c1cc2c3c(c1O)CCCN3CCC2)c1ccccc1O the results were TRHR PAM 19, D1 potentiator -6, TRHR ag 6, D1 antag -13 and D1 ag 31*.
`CCOc1ccc2noc3c2c1C(=O)c1ccccc1-3` gave TRHR PAM 1, D1 potentiator 2, TRHR ag 46*, D1 antag -24 and D1 ag 98*.
`O=C(/C=C/c1ccc([N+](=O)[O-])cc1)NCCSc1ccccc1` gave TRHR PAM 10, D1 potentiator -3, TRHR ag 0, D1 antag -30* and D1 ag 12.
Screening Cc1ccc(Sc2cc(C(=O)NCCN(C)C)c3ccccc3n2)cc1 returned TRHR PAM 5, D1 potentiator -9, TRHR ag 1, D1 antag 17 and D1 ag 17.
For COc1cc(C(=O)N/N=C/c2ccc(OC(=O)c3cccc(C)c3)cc2)ccc1O the results were TRHR PAM 9, D1 potentiator 11, TRHR ag -1, D1 antag 4 and D1 ag 2.
Screening Cc1ccc(-c2nc3ccsc3c(=O)o2)cc1 returned TRHR PAM 13, D1 potentiator 0, TRHR ag 0, D1 antag -87* and D1 ag -1.
CC(=O)OCc1c(C(F)(F)F)nn(C)c1Oc1cccc(C(F)(F)F)c1 was read as TRHR PAM 15, D1 potentiator -12, TRHR ag 0, D1 antag -35* and D1 ag 18.
`COc1cccc(NC(=O)CCC(=O)Nc2cccc(OC)c2)c1` gave TRHR PAM 2, D1 potentiator -1, TRHR ag 0, D1 antag -31* and D1 ag 5.
Screening O=[N+]([O-])c1ccc(N2CCCCCC2)c([N+](=O)[O-])c1 returned TRHR PAM 15, D1 potentiator -12, TRHR ag 0, D1 antag -53* and D1 ag 2.
Screening COc1cc(C(=O)CC2(O)C(=O)N(Cc3ccccc3Cl)c3ccccc32)cc(OC)c1OC (configuration not stated) returned TRHR PAM 0, D1 potentiator -1, TRHR ag -1, D1 antag -7 and D1 ag 2.
For COC(=O)c1cccc(CN2C(=O)SC(Nc3ccc(C)cc3)C2=O)c1 (configuration not stated) the results were TRHR PAM -3, D1 potentiator 1, TRHR ag -1, D1 antag -3 and D1 ag 2.
Screening CCN(CCCNC(=O)c1cc2c(=O)n(C)c3ccccc3c2s1)c1ccccc1 returned TRHR PAM -3, D1 potentiator -1, TRHR ag 0, D1 antag 3 and D1 ag 1.
`Cc1[nH]n(-c2ccccc2)c(=O)c1N=Nc1ccc(C(=O)O)cc1` gave TRHR PAM -4, D1 potentiator -2, TRHR ag -1, D1 antag 5 and D1 ag 2.
For COc1ccc(OC)c(CCNC(=O)CN2C(=O)COc3ccc(S(=O)(=O)N4CCC(C)CC4)cc32)c1 the results were TRHR PAM -3, D1 potentiator 5, TRHR ag -2, D1 antag -22 and D1 ag 2.
Screening COc1ccc(C(CNC(=O)c2ccccc2C)N2CCCC2)cc1 (configuration not stated) returned TRHR PAM 8, D1 potentiator -2, TRHR ag 1, D1 antag 5 and D1 ag 1.
Screening Cc1nc2cc(-c3cccc(F)c3)nn2c(C)c1CCC(=O)NC(C)c1ccccc1 (configuration not stated) returned TRHR PAM -3, D1 potentiator -5, TRHR ag 0, D1 antag -6 and D1 ag 1.
For CSCCC(NC(=O)COc1ccccc1)C(=O)N1CC(C)OC(C)C1 (configuration not stated) the results were TRHR PAM 9, D1 potentiator 7, TRHR ag 0, D1 antag 12 and D1 ag 0.
Cc1ccc(N2CCN(Cc3nnc(-c4ccccc4F)o3)CC2)c(C)c1 was read as TRHR PAM -4, D1 potentiator -3, TRHR ag 0, D1 antag -50* and D1 ag 11.
For Cc1cc(OCC(=O)Nc2ccncc2)ccc1Br the results were TRHR PAM -11, D1 potentiator -2, TRHR ag -1, D1 antag -32* and D1 ag 13.
For Cn1c(SCc2cc(=O)c3cc(Cl)ccc3[nH]2)nnc1-c1ccccc1 the results were TRHR PAM 3, D1 potentiator -3, TRHR ag -1, D1 antag -18 and D1 ag 3.
CC(=O)Nc1ccc(SC[C@H](Cc2ccccc2)N2CCN(CCc3ccccc3)CCC2=O)cc1 was read as TRHR PAM -2, D1 potentiator -5, TRHR ag 0, D1 antag -33* and D1 ag 7.
`CC(C)(C)C(=O)OCCNc1nc(-c2ccccc2)nc2ccccc12` gave TRHR PAM -4, D1 potentiator -7, TRHR ag 0, D1 antag -2 and D1 ag -1.
COc1ccc(NC(=O)c2ccc(NC3CC(=O)N(c4ccc(C)cc4C)C3=O)cc2)cc1 (configuration not stated) was read as TRHR PAM 7, D1 potentiator -3, TRHR ag 1, D1 antag -31* and D1 ag 6.
CN1CCN(c2ccc(NC(=O)c3ccc(-c4ccc(Cl)cc4)o3)cc2)CC1 was read as TRHR PAM 0, D1 potentiator -2, TRHR ag 0, D1 antag -72* and D1 ag 21.
`CC(Oc1ccc(Br)cc1)C(=O)Nc1ccncc1` (configuration not stated) gave TRHR PAM -3, D1 potentiator -15, TRHR ag 1, D1 antag -27 and D1 ag 29.
For Cc1cc(C)cc(N(CCC#N)C(=O)CSC2=Nc3ccccc3C3CC=NN23)c1 (configuration not stated) the results were TRHR PAM 34*, D1 potentiator -1, TRHR ag 0, D1 antag 11 and D1 ag 3.
For CCOC(=O)C(Cc1ccccc1)NC(=O)CCc1nnc2ccc(N3CCCCC3)nn12 (configuration not stated) the results were TRHR PAM -4, D1 potentiator -5, TRHR ag 1, D1 antag -33* and D1 ag 2.
For O=C(c1cccc(N2C(=O)c3ccccc3C2=O)c1)N1CCCCCC1 the results were TRHR PAM -1, D1 potentiator -2, TRHR ag -1, D1 antag -1 and D1 ag 1.
